In PubChem BioAssay (Tox21):
Several values for one entry are separate records, joined by “and”; a condition that tells them apart may be missing. Equal entries are not always repeated. Inconclusive results are not listed. Unmarked numbers belong to inactive results. Activity calls are given as the source filed them. Calls come from the whole dose curve; as a rule, active = well fitted inhibition curve with a large enough effect in the signal ratio in the repeat runs; inconclusive = weak or mixed curves, or effect the other way; inactive = flat fitted curve, though single readings scatter; the % refers to the signal ratio.

Assay: qHTS assay for small molecule disruptors of the mitochondrial membrane potential (AID 720635)
Details: HepG2 mitochondrial membrane potential, Mito-MPS dye ratio; series mostly up to 83.2 µM; ratio activity, negative = MMP loss: at the top concentration
Procedure, shortened: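 HepG2 cells exposed to compound 1 hr at 37C, then Mito-MPS dye 30 min. Ratio read of aggregate (540/590 nm) versus monomer (490/535 nm) fluorescence.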
% is set by controls: 0 for no effect and ±100 for the full control effect; potency is the fitted concentration of half-maximal effect.

SMILES | ratio activity, negative = MMP loss | Potency
CCCCCCCCS(=O)C(C)Cc1ccc2c(c1)OCO2 (stereo not drawn) | -27.6% [at 95.3 µM] | 
CC(NN)c1ccccc1 (stereo not drawn) | -22.7% | 
CCCCc1oc2ccc(NS(C)(=O)=O)cc2c1C(=O)c1ccc(OCCCN(CCCC)CCCC)cc1 |  | 9.44 µM (active)
CCCCCOC(=O)CCCC | 13.1% | 
NNc1nc(-c2ccc(N)cc2)cs1 |  | 0.0545 µM (active)
CCc1cc(Cc2cc(CC)cc(C(C)(C)C)c2O)c(O)c(C(C)(C)C)c1 |  | 0.864 µM (active)
CCCCCCCCCCC=O | 12.4% [at 95.3 µM] | 
CCCCC(CC)CN=C(N)NC(N)=NCCCCCCN=C(N)NC(N)=NCC(CC)CCCC (stereo not drawn) |  | 17.6 µM (active)
O=C(c1ccc(O)cc1O)c1ccc(O)cc1O |  | 12.2 µM (active) and 7.7 µM (active)
CCOC(=O)O[C@]1(C(=O)OCCl)CC[C@H]2[C@@H]3CCC4=CC(=O)C=C[C@]4(C)[C@H]3[C@@H](O)C[C@@]21C | -11.4% | 
C1CCCC1 | 10.2% | 
CCCCC(CC)COP(=O)(O)OCC(CC)CCCC (stereo not drawn) |  | 68.7 µM (active)
C[n+]1cc2c3c(ccc2c2ccc4cc5c(cc4c21)OCO5)OCO3 |  | 8.41 µM (active)
